Measured values reported in paper PMC4081100, “A DNA-binding-site landscape and regulatory network analysis for NAC transcription factors in Arabidopsis thaliana”.

Biological target: T1, GST-ANAC092(1-176) (Arabidopsis thaliana, UniProt Q9FKA0 1-176)
T1 sequence: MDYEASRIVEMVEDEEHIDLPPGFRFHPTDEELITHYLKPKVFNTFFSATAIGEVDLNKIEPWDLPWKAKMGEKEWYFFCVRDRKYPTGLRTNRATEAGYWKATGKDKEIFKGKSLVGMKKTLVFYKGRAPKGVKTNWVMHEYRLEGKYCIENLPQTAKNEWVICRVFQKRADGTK
Test: universal protein binding microarray (PBM); transcription factors of Arabidopsis thaliana; high values mean tight binding
Conditions: protein: recombinant; tags: GST; chain copies: 2; dsDNA, one strand shown
Method in brief: (§1)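 Each value is a normalised enrichment score (E-score) describing binding. The GST-tagged proteins, NAC-domain, full-length or DNA-binding-domain, were induced in cells (zinc-finger proteins with zinc acetate added) and purified on glutathione–Sepharose 4B. They were applied at 200 to 500 nM final, in duplicate, to double-stranded custom all-10-mer Agilent 4 × 180K arrays, and gapped and ungapped 8-mers were scored.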

Sequence	binding signal [E-score]
CAAGACCA	0.106
ATTGGTCA	0.0884
TGGTCAAA	0.0858
ACACGGTA	0.437
CCACGGAA	0.219
GCACGGTA	0.375
AGAGGGAA	0.114
CTTGACCA	0.0818
GTGGTCAA	0.0557
ACACGGCT	0.181
CTTGACTC	0.0601
GGATTGAC	0.0627
AGTCAATC	0.0925
ATTGACTA	0.0863

Biological target: GST-NTL6(1-168) (Arabidopsis thaliana, UniProt Q9SCK6 1-168)
Test: as above
Conditions: protein: recombinant; tags: GST; chain copies: 2; dsDNA, one strand shown
Method in brief: as §1

Sequence of GST-NTL6(1-168) (Q9SCK6 1-168): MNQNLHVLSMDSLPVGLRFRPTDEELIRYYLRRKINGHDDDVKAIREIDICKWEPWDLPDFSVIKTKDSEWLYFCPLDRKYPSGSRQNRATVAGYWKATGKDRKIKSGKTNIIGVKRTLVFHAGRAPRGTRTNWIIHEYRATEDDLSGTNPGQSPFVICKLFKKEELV

Sequence	binding signal [E-score]
CAAGACCA	0.0845
AGGTCAAA	0.0901
AAGTCTTC	0.204
CCACGGAA	0.117
ATGGTCAA	0.05
AATGGTCA	0.0526
CTATTGAC	0.075
AGAGGGAA	0.178
TTCGTCAA	0.0728
GTCAAATA	0.0593
GGATTGAC	0.0579
TGACTAAA	0.0547
AGTCAATC	0.0768

Biological target: T2, GST-ANAC019 NAC domain (Arabidopsis thaliana, UniProt Q9C932 14-162)
T2 sequence: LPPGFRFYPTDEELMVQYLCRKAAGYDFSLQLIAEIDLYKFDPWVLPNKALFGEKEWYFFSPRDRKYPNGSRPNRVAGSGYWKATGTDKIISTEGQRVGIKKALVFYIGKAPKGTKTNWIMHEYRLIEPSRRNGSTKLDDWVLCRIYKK
Test: as above
Conditions: protein: recombinant; tags: GST; chain copies: 2; dsDNA, one strand shown
Method in brief: as §1

Sequence	binding signal [E-score]
AGTCAACT	0.183
AAGTCTTC	0.052
AGTCGTGC	0.412
ACACGGTA	0.286
CCACGGAA	0.427
GCACGGTA	0.2
GTCAATCA	0.0668
AGAGTCAA	0.108
CTTGACCA	0.0734
CTAGTCAA	0.0699
AAAGTCGT	0.29
ACACGGCT	0.418
TACAGTCA	0.109
CACGGCTC	0.42
GGATTGAC	0.102
TGACTAAA	0.0691
AGTCAATC	0.0741

Biological target: T3, GST-ANAC055(1-171) (Arabidopsis thaliana, UniProt Q9LDY8 1-171)
T3 sequence: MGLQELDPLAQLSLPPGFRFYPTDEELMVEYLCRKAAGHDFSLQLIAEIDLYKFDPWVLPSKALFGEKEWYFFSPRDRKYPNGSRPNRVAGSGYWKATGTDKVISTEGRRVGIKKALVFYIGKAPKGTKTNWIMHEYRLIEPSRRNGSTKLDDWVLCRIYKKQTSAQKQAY
Test: as above
Conditions: protein: recombinant; tags: GST; chain copies: 2; dsDNA, one strand shown
Method in brief: as §1

Sequence	binding signal [E-score]
CAAGACCA	0.092
AGGTCAAA	0.0973
AAGTCTTC	0.0748
AGTCGTGC	0.341
ACACGGTA	0.265
GTTGACAA	0.127
CCACGGAA	0.326
ATGGTCAA	0.0866
GTTGGTCA	0.182
GCACGGTA	0.189
CTATTGAC	0.0817
GTCAATCA	0.0807
AGAGGGAA	0.0527
CTTGACCA	0.104
GTGGTCAA	0.113
CTAGTCAA	0.171
TTCGTCAA	0.0829
AAAGTCGT	0.271
ACACGGCT	0.347
TACAGTCA	0.0559
CACGGCTC	0.384
ATAGTCAA	0.122
GTCAAATA	0.0664
AATGTCAA	0.155
GGATTGAC	0.0598
ATTGACTA	0.18
AATAGTCA	0.0507

Biological target: T4, GST-ATAF1 NAC domain (Arabidopsis thaliana, UniProt Q39013 7-158)
T4 sequence: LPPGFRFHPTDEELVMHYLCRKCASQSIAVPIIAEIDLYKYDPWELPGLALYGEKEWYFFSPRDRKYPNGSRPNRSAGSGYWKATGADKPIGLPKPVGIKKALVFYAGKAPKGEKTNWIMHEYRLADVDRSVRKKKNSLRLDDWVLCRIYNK
Test: as above
Conditions: protein: recombinant; tags: GST; chain copies: 2; dsDNA, one strand shown
Method in brief: as §1

Sequence	binding signal [E-score]
AGTCAACT	0.0655
CAAGACCA	0.0751
AGGTCAAA	0.0548
AAGTCTTC	0.0685
AGTCGTGC	0.264
TGGTCAAA	0.062
ACACGGTA	0.21
GTTGACAA	0.195
CCACGGAA	0.211
ATGGTCAA	0.155
GTTGGTCA	0.131
GCACGGTA	0.134
CTATTGAC	0.0721
AGAGGGAA	0.0736
CTTGACCA	0.145
GTGGTCAA	0.135
CTAGTCAA	0.148
TTCGTCAA	0.106
AAAGTCGT	0.258
ACACGGCT	0.264
TACAGTCA	0.107
CACGGCTC	0.336
CTTGACTC	0.0754
ATAGTCAA	0.263
GTCAAATA	0.141
ATATTGAC	0.167
AATGTCAA	0.19
AGTCAATC	0.0533
ATTGACTA	0.259
AATAGTCA	0.061
